# Where “and” joins values, the source holds several entries; their conditions need not be identical. Equal values may be shown once. For part of these data: Measured potencies and affinities stand elsewhere. Where a structure was tested more than once in an assay, its records may differ in their call. Calls of active or inactive are those of the source.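 Rule for the calls, unless noted: active = normalized viability below 100% at a tested concentration; inactive = the rest.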
# Assays:
# [1] = target: 6-phosphogluconate dehydrogenase, decarboxylating (Homo sapiens) (UniProt P52209); experiment: inhibition of human phosphogluconate dehydrogenase – biochemical, recombinant enzyme, NADPH absorbance, primary screen (AID 1159550;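 active = at least 20% inhibition of 6-phosphogluconate dehydrogenase activity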); conditions: recombinant 6PGD, NADPH absorbance 341 nm; at 10 µM; stronger effect = higher value
# 6-phosphogluconate dehydrogenase, decarboxylating (Homo sapiens), sequence (P52209 whole entry, looked up): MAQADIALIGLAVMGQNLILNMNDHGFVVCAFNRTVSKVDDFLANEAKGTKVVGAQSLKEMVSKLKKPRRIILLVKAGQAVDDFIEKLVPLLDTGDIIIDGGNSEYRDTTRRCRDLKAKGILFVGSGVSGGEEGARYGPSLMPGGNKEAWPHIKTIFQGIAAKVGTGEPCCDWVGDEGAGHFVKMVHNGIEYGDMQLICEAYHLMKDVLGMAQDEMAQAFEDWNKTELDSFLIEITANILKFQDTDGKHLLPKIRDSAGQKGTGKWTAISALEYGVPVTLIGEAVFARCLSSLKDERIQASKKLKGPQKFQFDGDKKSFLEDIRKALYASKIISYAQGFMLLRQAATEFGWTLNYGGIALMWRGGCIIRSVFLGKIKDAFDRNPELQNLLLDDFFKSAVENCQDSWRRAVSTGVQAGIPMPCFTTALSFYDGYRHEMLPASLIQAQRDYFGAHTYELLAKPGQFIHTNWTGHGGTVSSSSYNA
# [2] = EMT-state selective cytotoxicity in co-culture – imaging, PC-3E GFP, TEM4-18 mCherry, primary screen (AID 1345086;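 active = compounds killing one labelled cell type while sparing the other, by normalised counts and ratio limits, not self-fluorescent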;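 for all read-outs here: cells exposed to compound for 72 h before imaging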;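 for red/green cell ratio (normalised): normalised mesenchymal count divided by normalised epithelial count so high means epithelial killing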); conditions: PC-3E GFP / TEM4-18 mCherry co-culture, imaging cell counts, at 1 µM; for red/green cell ratio (normalised): actives lie on both sides, counts scaled to control wells, 1 = unselective
# [3] = viability loss with induced miR-34 in A549 – imaging, A549 dox-inducible miR-34, nuclei and caspase counts, primary screen (AID 1347080;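 active = compounds whose cell count with miR-34 switched on is under 0.7 times the count with it off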); conditions: A549 miR-34 inducible, Hoechst nuclei count, 48 h
# [4] = MELAS cybrid and Rieske KO viability enhancers – cell-based, MELAS cybrids, Rieske KO mouse fibroblasts, CellTiter-Glo, primary screen (AID 1508586;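 active = mean z-score across replicates of 1.96 or higher in either the MELAS or the Rieske mutant cell line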;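 note: z relative to plate mean and SD of compound and empty wells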); conditions: low glucose
# [5] = drug combination growth inhibition, ovarian cancer – cell-based, oncology-focused library, rucaparib conditional, profiling panel (AID 1508598); conditions: patient-derived ovarian cancer cells, CellTiter-Glo viability, 144 h, stronger effect = lower value
# [6] = target: Mitogen-activated protein kinase 7 (Homo sapiens) (UniProt Q13164); experiment: Gal4-ERK5 driven luciferase induction – cell-based, HTS, primary screen (AID 1508626;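 active = luciferase signal above three times the same-plate solvent-only control wells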;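 note: luciferase driven by Gal4-ERK5 fusion binding five Gal4 sites before minimal TATA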); conditions: HeLa Gal4-ERK5 transactivation, 18 h, at 5 µM, stronger effect = higher value
# Mitogen-activated protein kinase 7 (Homo sapiens), sequence (Q13164 whole entry, looked up, the tested form may be a part): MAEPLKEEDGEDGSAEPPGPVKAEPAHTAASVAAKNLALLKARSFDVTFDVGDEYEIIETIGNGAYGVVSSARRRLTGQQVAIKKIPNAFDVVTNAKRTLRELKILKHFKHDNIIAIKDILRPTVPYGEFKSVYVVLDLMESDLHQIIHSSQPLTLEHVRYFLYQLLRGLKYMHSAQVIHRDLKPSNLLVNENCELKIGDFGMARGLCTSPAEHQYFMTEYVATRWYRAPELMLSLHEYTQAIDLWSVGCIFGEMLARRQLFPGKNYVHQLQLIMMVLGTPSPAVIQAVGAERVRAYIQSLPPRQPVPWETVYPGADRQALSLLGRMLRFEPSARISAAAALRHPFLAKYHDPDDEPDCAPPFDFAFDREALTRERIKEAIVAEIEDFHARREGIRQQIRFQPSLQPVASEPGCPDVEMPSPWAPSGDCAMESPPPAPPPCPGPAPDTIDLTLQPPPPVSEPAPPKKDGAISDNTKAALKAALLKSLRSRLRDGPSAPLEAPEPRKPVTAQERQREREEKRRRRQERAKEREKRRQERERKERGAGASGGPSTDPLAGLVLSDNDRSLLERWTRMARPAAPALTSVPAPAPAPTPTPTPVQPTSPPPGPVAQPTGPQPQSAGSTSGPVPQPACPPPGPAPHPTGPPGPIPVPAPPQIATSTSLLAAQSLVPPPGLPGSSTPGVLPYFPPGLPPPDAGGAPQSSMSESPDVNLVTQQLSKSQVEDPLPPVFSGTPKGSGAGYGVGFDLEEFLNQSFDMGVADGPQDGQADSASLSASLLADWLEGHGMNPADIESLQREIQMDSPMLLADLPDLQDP
# [7] = P. berghei load reduction in hepatocytes – cell-based, HepG2, luciferase luminescence, HepG2 viability, primary screen (AID 624349; in the data active = parasite load remaining mostly below about 12%, no sharp cut-off; inactive = mostly above about 10%;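 note: 100% = mean of DMSO negative control wells on the same plate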); conditions: P. berghei liver stage in HepG2, luciferase luminescence, concentration not given here; parasite load remaining: stronger effect = lower value; viability: measured here: HepG2 viability without parasites
# [8] = galactose survival enhancers in mitochondrial complex I cybrids – cell-based, galactose medium, ATP luminescence, primary screen (AID 1645843;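 active = z-score of at least 1.8 in each of two replicates, scored against plate mean and spread of sample wells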;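 note: positive z means more ATP and so rescue of galactose-driven cybrid death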); conditions: complex I mutant cybrid cells, 72 h, stronger effect = higher value
# [9] = blockers of polyQ-driven CASP3 activation – cell-based (AID 1583); conditions: polyglutamine-induced caspase-3 activation, cell assay; stronger effect = higher value;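 tested at 10 µM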
# [10] = yeast 75Q aggregation reduction – 75Q-TubU reporter (AID 1593); conditions: Yeast 75Q polyglutamine aggregation reporter
# [11] = restoration of touch response, mutant HTT neurons – whole organism, C. elegans mechanosensory neurons, N-terminal huntingtin (AID 1599); conditions: C. elegans polyQ-huntingtin mechanosensory neurons, stronger effect = higher value
# [12] = blockers of cytochrome c efflux from mitochondria – biochemical, purified mitochondria (AID 1603); conditions: stronger effect = lower value;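 note: mouse liver mitochondria challenged with calcium chloride; signal normalized to the plate average as 100%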
# [13] = polyglutamine aggregate formation blockers (AID 1604); conditions: polyglutamine-induced protein aggregation inhibition assay; stronger effect = higher value; tested at 2.5 µM
# [14] = glutamate transport activators, MN-1 cells, MN-1 cell line (AID 1612); conditions: MN-1 motor neuron cells, stronger effect = higher value;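 note: tested at 1 µM final; 0% = mean of DMSO vehicle wells on each plate; positive means more glutamate uptake than control and negative means less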
# [15] = 75Q-TubH aggregate inhibition, S. cerevisiae, yeast (AID 1616); conditions: S. cerevisiae 75Q-TubH polyglutamine aggregation suppression; stronger effect = higher value
# [16] = compounds altering viability of human ES cells (AID 493140; call rule not given here;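 note: cells exposed to compounds for four days before counting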); conditions: human embryonic stem cell survival screen; stronger effect = higher value
# [17] = GFP-Q80 aggregate reduction, neuronal-like cells, cell-based, NGF-treated PC12, GFPQ80 (AID 1614); conditions: PC12 NGF-treated GFP-polyQ80 inclusion reduction;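 note: lower means fewer inclusions and 0 means no inclusions at all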
# [18] = target: NAD(+) hydrolase SARM1 (Homo sapiens) (UniProt Q6SZW1); experiment: blocking NAD cleavage by SARM1 SAM-TIR – cell lysate, NAD-Glo luminescence (AID 1508614;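 active = compound whose remaining NAD level is above about 45 nM, limit read from the data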;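 note: higher remaining NAD means stronger inhibition of SARM1 NADase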); conditions: SAM-TIR HEK293T lysate NADase, at 1 µM, stronger effect = higher value
# NAD(+) hydrolase SARM1 (Homo sapiens), sequence (Q6SZW1 whole entry, looked up): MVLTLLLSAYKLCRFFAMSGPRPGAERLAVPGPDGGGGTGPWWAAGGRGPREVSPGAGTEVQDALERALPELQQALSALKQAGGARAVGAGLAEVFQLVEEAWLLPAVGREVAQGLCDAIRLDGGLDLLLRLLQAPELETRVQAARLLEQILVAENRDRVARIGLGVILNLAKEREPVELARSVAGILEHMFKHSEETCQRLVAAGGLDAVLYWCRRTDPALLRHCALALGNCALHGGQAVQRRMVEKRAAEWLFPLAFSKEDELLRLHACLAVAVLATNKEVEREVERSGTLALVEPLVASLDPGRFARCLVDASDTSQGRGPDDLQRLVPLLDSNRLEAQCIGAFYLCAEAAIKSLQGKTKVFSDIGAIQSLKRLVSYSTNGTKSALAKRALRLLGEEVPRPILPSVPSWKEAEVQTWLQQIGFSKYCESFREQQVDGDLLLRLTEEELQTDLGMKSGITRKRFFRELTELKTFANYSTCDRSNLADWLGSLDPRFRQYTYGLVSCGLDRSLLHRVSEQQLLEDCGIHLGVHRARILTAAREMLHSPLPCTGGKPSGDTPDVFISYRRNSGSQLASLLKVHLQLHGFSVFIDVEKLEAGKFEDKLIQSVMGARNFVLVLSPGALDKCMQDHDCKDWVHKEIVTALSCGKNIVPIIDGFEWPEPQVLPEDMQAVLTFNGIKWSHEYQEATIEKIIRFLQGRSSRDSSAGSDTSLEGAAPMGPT
# [19] = measured here: epithelial PC-3E GFP cell survival
# [20] = measured here: mesenchymal TEM4-18 mCherry cell survival
# [21] = stronger effect = lower value, cell number ratio, induced over uninduced
# [22] = measured here: relative caspase fold change +Dox/-Dox
# [23] = measured here: total cells with miR-34 induction, stronger effect = lower value
# [24] = measured here: total cells without miR-34 induction
# [25] = MELAS cybrid survival, CellTiter-Glo 48 h, stronger effect = higher value
# [26] = Rieske KO mouse fibroblast survival, CellTiter-Glo 72 h
structure (smiles),measurement,setting,value
Cc1cc(O)c2c(c1)C(=O)c1cccc(O)c1C2=O,inhibition,[1],2.69% (inactive)
same,red/green cell ratio (normalised),[2],1.03 (inactive)
same,normalised cell number,[2]; [19],0.99
same,normalised cell number,[2]; [20],1.02
same,fold change,[3]; [21],0.938 (inactive)
same,fold change,[3]; [22],0.889
same,cell count,[3]; [23],10200
same,cell count,[3]; [24],10900
same,z-score,[4]; [25],-0.322 (inactive)
same,z-score,[4]; [26],0.837
same,viability,"[5]; at 0.000305 µM, OCI-C5x cells, with rucaparib 10 µM, 100% = cells with rucaparib alone",120% (inactive)
same,viability,"[5]; at 0.000305 µM, OCI-C5x cells, without rucaparib",106% (inactive)
same,viability,"[5]; at 0.000305 µM, OCI-P5x cells, with rucaparib 20 µM, 100% = cells with rucaparib alone",93.2% (active)
same,viability,"[5]; at 0.000305 µM, OCI-P5x cells, without rucaparib",92.5% (active)
same,viability,"[5]; at 0.00122 µM, OCI-C5x cells, with rucaparib 10 µM, 100% = cells with rucaparib alone",115% (inactive)
same,viability,"[5]; at 0.00122 µM, OCI-C5x cells, without rucaparib",113% (inactive)
same,viability,"[5]; at 0.00122 µM, OCI-P5x cells, with rucaparib 20 µM, 100% = cells with rucaparib alone",92.4% (active)
same,viability,"[5]; at 0.00122 µM, OCI-P5x cells, without rucaparib",95.7% (active)
same,viability,"[5]; at 0.00488 µM, OCI-C5x cells, with rucaparib 10 µM, 100% = cells with rucaparib alone",117% (inactive)
same,viability,"[5]; at 0.00488 µM, OCI-C5x cells, without rucaparib",112% (inactive)
same,viability,"[5]; at 0.00488 µM, OCI-P5x cells, with rucaparib 20 µM, 100% = cells with rucaparib alone",94.8% (active)
same,viability,"[5]; at 0.00488 µM, OCI-P5x cells, without rucaparib",102% (inactive)
same,viability,"[5]; at 0.0195 µM, OCI-C5x cells, with rucaparib 10 µM, 100% = cells with rucaparib alone",115% (inactive)
same,viability,"[5]; at 0.0195 µM, OCI-C5x cells, without rucaparib",103% (inactive)
same,viability,"[5]; at 0.0195 µM, OCI-P5x cells, with rucaparib 20 µM, 100% = cells with rucaparib alone",104% (inactive)
same,viability,"[5]; at 0.0195 µM, OCI-P5x cells, without rucaparib",104% (inactive)
same,viability,"[5]; at 0.0781 µM, OCI-C5x cells, with rucaparib 10 µM, 100% = cells with rucaparib alone",112% (inactive)
same,viability,"[5]; at 0.0781 µM, OCI-C5x cells, without rucaparib",113% (inactive)
same,viability,"[5]; at 0.0781 µM, OCI-P5x cells, with rucaparib 20 µM, 100% = cells with rucaparib alone",105% (inactive)
same,viability,"[5]; at 0.0781 µM, OCI-P5x cells, without rucaparib",107% (inactive)
same,viability,"[5]; at 0.313 µM, OCI-C5x cells, with rucaparib 10 µM, 100% = cells with rucaparib alone",102% (inactive)
same,viability,"[5]; at 0.313 µM, OCI-C5x cells, without rucaparib",104% (inactive)
same,viability,"[5]; at 0.313 µM, OCI-P5x cells, with rucaparib 20 µM, 100% = cells with rucaparib alone",101% (inactive)
same,viability,"[5]; at 0.313 µM, OCI-P5x cells, without rucaparib",109% (inactive)
same,viability,"[5]; at 1.25 µM, OCI-C5x cells, with rucaparib 10 µM, 100% = cells with rucaparib alone",114% (inactive)
same,viability,"[5]; at 1.25 µM, OCI-C5x cells, without rucaparib",118% (inactive)
same,viability,"[5]; at 1.25 µM, OCI-P5x cells, with rucaparib 20 µM, 100% = cells with rucaparib alone",111% (inactive)
same,viability,"[5]; at 1.25 µM, OCI-P5x cells, without rucaparib",109% (inactive)
same,viability,"[5]; at 5 µM, OCI-C5x cells, with rucaparib 10 µM, 100% = cells with rucaparib alone",121% (inactive)
same,viability,"[5]; at 5 µM, OCI-C5x cells, without rucaparib",114% (inactive)
same,viability,"[5]; at 5 µM, OCI-P5x cells, with rucaparib 20 µM, 100% = cells with rucaparib alone",97.2% (active)
same,viability,"[5]; at 5 µM, OCI-P5x cells, without rucaparib",108% (inactive)
same,luciferase signal,[6],64 AU (inactive)
COc1ccc(-c2coc3cc(O)ccc3c2=O)cc1,parasite load remaining,[7],260% (inactive)
same,viability,[7],88.5%
same,inhibition,[1],-6.94% (inactive)
same,red/green cell ratio (normalised),[2],0.93 (inactive)
same,normalised cell number,[2]; [19],1.23
same,normalised cell number,[2]; [20],1.14
same,fold change,[3]; [21],0.949 (inactive)
same,fold change,[3]; [22],0.624
same,cell count,[3]; [23],7740
same,cell count,[3]; [24],8150
same,z-score,[4]; [25],-0.217 (inactive)
same,z-score,[4]; [26],0.38
same,luciferase signal,[6],140 AU (inactive)
O=c1c(O)c(-c2ccc(O)c(O)c2)oc2cc(O)ccc12,inhibition,[1],-3.55% (inactive)
same,red/green cell ratio (normalised),[2],1.02 (inactive)
same,normalised cell number,[2]; [19],1.04
same,normalised cell number,[2]; [20],1.06
same,fold change,[3]; [21],0.705 (inactive) and 0.857 (inactive)
same,fold change,[3]; [22],0.235 and 0.741
same,cell count,[3]; [23],4440 and 7100
same,cell count,[3]; [24],6300 and 8290
same,z-score,[4]; [25],-0.19 (inactive) and -0.5 (inactive)
same,z-score,[4]; [26],-0.897 and -0.252
same,luciferase signal,[6],56 AU (inactive)
same,z-score,[8],0.17 (inactive)
O=c1cc(-c2ccccc2)oc2cc(O)cc(O)c12,inhibition,[9],16.7%
same,score,[10],-0.45
same,rescue above control,[11],1.21
same,cytochrome c release ratio,[12],0.64
same,inhibition of aggregation,[13],83.3%
same,glutamate uptake change,[14],-33.9%
same,aggregation suppression score,[15],0.573
same,survival,[16],11.8 (inactive)
same,parasite load remaining,[7],112% (inactive) and 75% (inactive)
same,viability,[7],98.1% and 69.3%
same,inhibition,[1],13.6% (inactive)
same,red/green cell ratio (normalised),[2],0.89 (inactive)
same,normalised cell number,[2]; [19],1.21
same,normalised cell number,[2]; [20],1.08
same,fold change,[3]; [21],0.807 (inactive) and 0.948 (inactive)
same,fold change,[3]; [22],1.38 and 0.939
same,cell count,[3]; [23],5370 and 8220
same,cell count,[3]; [24],6660 and 8680
same,z-score,[4]; [25],-0.289 (inactive)
same,z-score,[4]; [26],0.583
same,luciferase signal,[6],136 AU (inactive)
CC[C@H]1OC(=O)[C@H](C)[C@@H](O[C@H]2C[C@@](C)(OC)[C@@H](O)[C@H](C)O2)[C@H](C)[C@@H](O[C@@H]2O[C@H](C)C[C@H](N(C)C)[C@H]2O)[C@](C)(O)C[C@@H](C)C(=O)[C@H](C)[C@@H](O)[C@]1(C)O,inhibition,[9],-6% and 7.62% and 29.3%
same,score,[10],1 and 1.46 and 0.46
same,rescue above control,[11],2.19 and 2 and 0.57
same,cytochrome c release ratio,[12],1.13 and 0.65 and 0.96
same,inhibition of aggregation,[13],76.2% and 28.2% and 15.7%
same,glutamate uptake change,[14],-4.4% and 1.02% and 35.1%
same,inclusion score,[17],2
same,aggregation suppression score,[15],0.915 and 1.27 and 0.716
same,parasite load remaining,[7],44.8% (inactive) and 99.9% (inactive) and 62.2% (inactive)
same,viability,[7],44.6% and 74.8% and 115%
same,inhibition,[1],2.57% (inactive) and -12% (inactive)
same,red/green cell ratio (normalised),[2],1.08 (inactive) and 0.76 (inactive)
same,normalised cell number,[2]; [19],0.96 and 0.98
same,normalised cell number,[2]; [20],1.03 and 0.74
same,fold change,[3]; [21],0.923 (inactive) and 0.889 (inactive) and 0.914 (inactive)
same,fold change,[3]; [22],0.947 and 1.27 and 1.04
same,cell count,[3]; [23],7930 and 8750 and 10800
same,cell count,[3]; [24],8590 and 9850 and 11800
same,z-score,[4]; [25],-0.415 (inactive)
same,z-score,[4]; [26],-0.471
same,remaining NAD,[18],85 nM (active) and 10 nM (inactive)
same,luciferase signal,[6],60 AU (inactive)
